# Measurements: article PMC7862700, “An all-to-all approach to the identification of sequence-specific readers for epigenetic DNA modifications on cytosine”
# Assays:
# Experiment in all cases: DAPPL (digital affinity profiling via proximity ligation, sequencing); 10 mM Tris-HCl pH 7.5, 50 mM NaCl, 1 mM DTT, 4% glycerol, room temperature, 30 min; GST-TFs on glutathione beads, 16-mer random dsDNA library, 0.1% formaldehyde crosslink after washing; high values mean tight binding
# [1] = biological target: T1, FLI1 (Homo sapiens, UniProt Q01543 1-452); details: protein: recombinant; tags: N-terminal GST; dsDNA, one strand shown
# T1 sequence: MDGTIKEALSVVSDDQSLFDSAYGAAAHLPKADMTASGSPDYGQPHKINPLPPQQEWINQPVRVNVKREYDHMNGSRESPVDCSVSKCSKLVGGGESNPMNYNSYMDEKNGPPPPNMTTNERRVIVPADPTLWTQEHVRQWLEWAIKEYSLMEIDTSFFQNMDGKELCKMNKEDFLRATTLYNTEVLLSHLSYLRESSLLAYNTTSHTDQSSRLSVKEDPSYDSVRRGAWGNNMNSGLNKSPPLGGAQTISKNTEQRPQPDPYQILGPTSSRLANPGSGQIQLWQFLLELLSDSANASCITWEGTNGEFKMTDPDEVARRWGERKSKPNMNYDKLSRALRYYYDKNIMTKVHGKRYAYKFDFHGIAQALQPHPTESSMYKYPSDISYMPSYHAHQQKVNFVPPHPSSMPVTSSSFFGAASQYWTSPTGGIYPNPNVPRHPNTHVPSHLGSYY
# Summary of the method: (§1)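 Binding signal is each hexamer's read frequency for a factor divided by its frequency in the tag-only sample. The factors were GST-fused human transcription factors from yeast, captured on glutathione beads, DNA-barcoded and pooled with that sample. Pools were incubated with 200 nmole of a random double-stranded 16-mer DNA library in Tris/NaCl/DTT/glycerol buffer at room temperature for 30 min, then washed, crosslinked with 0.1% formaldehyde, proximity-ligated with BsaI/T4 ligase (1 h, 37 °C), PCR-amplified and sequenced on an Illumina NextSeq500.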
# [2] = biological target: T2, ELK1 (Homo sapiens, UniProt P19419 1-428); details: protein: recombinant; tags: N-terminal GST; dsDNA, one strand shown
# T2 sequence: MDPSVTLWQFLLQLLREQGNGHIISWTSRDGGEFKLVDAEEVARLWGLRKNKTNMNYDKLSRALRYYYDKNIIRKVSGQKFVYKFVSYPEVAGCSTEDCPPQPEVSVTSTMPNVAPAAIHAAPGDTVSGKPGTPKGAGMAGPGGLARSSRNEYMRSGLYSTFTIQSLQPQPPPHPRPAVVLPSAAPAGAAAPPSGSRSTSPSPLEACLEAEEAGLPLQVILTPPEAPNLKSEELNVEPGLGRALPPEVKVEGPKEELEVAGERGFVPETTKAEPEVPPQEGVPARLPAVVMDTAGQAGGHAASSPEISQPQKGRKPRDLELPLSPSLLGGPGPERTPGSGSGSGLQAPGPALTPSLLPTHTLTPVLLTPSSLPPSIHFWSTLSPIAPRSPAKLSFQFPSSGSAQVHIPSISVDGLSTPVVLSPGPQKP
# Summary of the method: as §1
# [3] = biological target: T3, GABPA (Homo sapiens, UniProt Q06546 1-454); details: protein: recombinant; tags: N-terminal GST; dsDNA, one strand shown
# T3 sequence: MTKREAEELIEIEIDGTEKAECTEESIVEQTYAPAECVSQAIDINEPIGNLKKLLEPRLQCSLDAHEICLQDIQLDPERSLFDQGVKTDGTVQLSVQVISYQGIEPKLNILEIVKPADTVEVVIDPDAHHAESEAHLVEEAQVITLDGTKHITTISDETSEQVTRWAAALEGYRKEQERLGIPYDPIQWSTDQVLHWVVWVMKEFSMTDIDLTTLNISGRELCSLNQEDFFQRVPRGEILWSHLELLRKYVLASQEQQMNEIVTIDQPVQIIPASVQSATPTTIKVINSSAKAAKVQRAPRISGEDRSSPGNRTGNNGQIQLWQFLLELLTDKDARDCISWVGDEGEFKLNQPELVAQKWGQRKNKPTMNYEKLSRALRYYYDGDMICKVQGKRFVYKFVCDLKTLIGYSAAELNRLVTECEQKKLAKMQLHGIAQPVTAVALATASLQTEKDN
# Summary of the method: as §1
# [4] = biological target: T4, ERG (Homo sapiens, UniProt P11308 1-479); details: protein: recombinant; tags: N-terminal GST; dsDNA, one strand shown
# T4 sequence: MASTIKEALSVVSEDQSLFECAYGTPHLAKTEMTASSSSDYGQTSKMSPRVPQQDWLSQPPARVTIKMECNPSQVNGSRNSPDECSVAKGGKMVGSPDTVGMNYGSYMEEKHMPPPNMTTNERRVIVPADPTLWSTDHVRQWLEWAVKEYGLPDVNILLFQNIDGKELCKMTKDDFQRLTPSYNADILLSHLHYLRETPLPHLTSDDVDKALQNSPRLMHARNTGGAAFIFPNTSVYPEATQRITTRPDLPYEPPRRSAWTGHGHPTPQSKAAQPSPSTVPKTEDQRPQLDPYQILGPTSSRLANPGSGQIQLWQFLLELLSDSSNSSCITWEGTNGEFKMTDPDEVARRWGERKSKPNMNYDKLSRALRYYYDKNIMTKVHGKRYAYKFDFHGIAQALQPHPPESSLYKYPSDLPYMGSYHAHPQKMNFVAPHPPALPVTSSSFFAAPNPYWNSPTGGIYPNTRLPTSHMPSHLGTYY
# Summary of the method: as §1
# [5] = biological target: ELF1 (Homo sapiens, UniProt P32519 1-619); details: protein: recombinant; tags: N-terminal GST; dsDNA, one strand shown
# Summary of the method: as §1
# [6] = biological target: T5, EHF (Homo sapiens, UniProt Q9NZC4 1-300); details: protein: recombinant; tags: N-terminal GST; dsDNA, one strand shown
# T5 sequence: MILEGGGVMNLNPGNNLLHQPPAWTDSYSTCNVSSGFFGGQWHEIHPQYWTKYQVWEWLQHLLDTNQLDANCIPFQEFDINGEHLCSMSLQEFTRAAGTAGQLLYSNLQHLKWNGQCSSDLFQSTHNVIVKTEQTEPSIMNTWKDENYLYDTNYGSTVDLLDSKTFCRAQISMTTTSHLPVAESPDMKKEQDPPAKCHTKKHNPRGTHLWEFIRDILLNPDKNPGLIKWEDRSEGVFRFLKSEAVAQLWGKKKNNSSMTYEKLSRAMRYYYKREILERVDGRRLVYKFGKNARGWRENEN
# Summary of the method: as §1
# [7] = biological target: SPI1 (Homo sapiens, UniProt P17947 1-270); details: protein: recombinant; tags: N-terminal GST; dsDNA, one strand shown
# Summary of the method: as §1
# [8] = biological target: SPIB (Homo sapiens, UniProt Q01892 1-262); details: protein: recombinant; tags: N-terminal GST; dsDNA, one strand shown
# Summary of the method: as §1
# [9] = biological target: T6, ELK3 (Homo sapiens, UniProt P41970 1-407); details: protein: recombinant; tags: N-terminal GST; dsDNA, one strand shown
# T6 sequence: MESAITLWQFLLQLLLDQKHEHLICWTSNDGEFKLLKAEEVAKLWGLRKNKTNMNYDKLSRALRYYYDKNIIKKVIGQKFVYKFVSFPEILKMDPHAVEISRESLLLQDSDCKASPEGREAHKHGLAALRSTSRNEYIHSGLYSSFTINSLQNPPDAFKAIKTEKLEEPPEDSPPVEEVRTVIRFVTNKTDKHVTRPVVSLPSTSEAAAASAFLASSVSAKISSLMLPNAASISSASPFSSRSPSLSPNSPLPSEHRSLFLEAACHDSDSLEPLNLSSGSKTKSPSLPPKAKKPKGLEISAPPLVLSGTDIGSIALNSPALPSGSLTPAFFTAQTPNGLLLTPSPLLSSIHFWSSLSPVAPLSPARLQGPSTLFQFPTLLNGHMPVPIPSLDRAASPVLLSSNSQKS
# Summary of the method: as §1
# [10] = biological target: T7, FEV (Homo sapiens, UniProt Q99581 1-238); details: protein: recombinant; tags: N-terminal GST; dsDNA, one strand shown
# T7 sequence: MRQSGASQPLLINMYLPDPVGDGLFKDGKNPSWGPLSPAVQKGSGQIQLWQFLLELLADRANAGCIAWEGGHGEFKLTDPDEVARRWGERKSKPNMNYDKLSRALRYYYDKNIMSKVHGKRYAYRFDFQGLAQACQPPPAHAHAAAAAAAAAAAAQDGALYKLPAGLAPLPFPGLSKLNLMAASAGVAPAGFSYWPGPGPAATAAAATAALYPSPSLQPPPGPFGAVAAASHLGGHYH
# Summary of the method: as §1
# [11] = biological target: ETV5 (Homo sapiens, UniProt P41161 1-510); details: protein: recombinant; tags: N-terminal GST; dsDNA, one strand shown
# Summary of the method: as §1
# [12] = biological target: HSF1 (Homo sapiens, UniProt Q00613 1-529); details: protein: recombinant; tags: N-terminal GST; chain copies: 3; dsDNA, one strand shown
# Summary of the method: as §1
# [13] = biological target: T8, SPIC (Homo sapiens, UniProt Q8N5J4 1-248); details: protein: recombinant; tags: N-terminal GST; dsDNA, one strand shown
# T8 sequence: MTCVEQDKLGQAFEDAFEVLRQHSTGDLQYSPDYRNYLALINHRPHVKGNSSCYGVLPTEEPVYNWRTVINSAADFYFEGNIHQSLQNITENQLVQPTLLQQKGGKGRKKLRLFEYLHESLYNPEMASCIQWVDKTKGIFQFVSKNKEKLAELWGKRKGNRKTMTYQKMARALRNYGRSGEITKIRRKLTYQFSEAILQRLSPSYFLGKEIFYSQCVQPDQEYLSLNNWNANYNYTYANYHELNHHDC
# Summary of the method: as §1
# [14] = biological target: ELF4 (Homo sapiens, UniProt Q99607 1-663); details: protein: recombinant; tags: N-terminal GST; dsDNA, one strand shown
# Summary of the method: as §1
# [15] = biological target: T9, ELK4 (Homo sapiens, UniProt P28324-2 1-405); details: protein: recombinant; tags: N-terminal GST; dsDNA, one strand shown
# T9 sequence: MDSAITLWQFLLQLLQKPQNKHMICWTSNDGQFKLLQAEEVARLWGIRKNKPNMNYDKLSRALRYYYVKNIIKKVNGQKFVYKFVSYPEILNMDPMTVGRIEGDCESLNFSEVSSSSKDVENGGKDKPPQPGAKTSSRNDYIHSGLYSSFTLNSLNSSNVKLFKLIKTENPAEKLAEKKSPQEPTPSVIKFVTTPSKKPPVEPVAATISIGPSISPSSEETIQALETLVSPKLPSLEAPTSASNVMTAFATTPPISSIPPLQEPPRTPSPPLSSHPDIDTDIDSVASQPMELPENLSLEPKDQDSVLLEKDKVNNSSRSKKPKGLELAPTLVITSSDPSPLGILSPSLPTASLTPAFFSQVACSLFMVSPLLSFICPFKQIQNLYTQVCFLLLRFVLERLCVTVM
# Summary of the method: as §1
# [16] = biological target: T10, ETV2 (Homo sapiens, UniProt O00321 1-342); details: protein: recombinant; tags: N-terminal GST; dsDNA, one strand shown
# T10 sequence: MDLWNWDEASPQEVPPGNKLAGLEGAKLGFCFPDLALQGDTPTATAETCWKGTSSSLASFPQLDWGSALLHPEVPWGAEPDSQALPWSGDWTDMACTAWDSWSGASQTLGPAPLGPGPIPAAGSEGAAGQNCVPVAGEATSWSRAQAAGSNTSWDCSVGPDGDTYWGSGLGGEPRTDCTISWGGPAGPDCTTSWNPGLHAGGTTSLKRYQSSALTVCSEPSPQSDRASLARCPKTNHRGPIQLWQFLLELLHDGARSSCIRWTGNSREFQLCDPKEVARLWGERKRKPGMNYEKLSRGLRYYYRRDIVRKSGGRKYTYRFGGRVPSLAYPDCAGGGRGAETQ
# Summary of the method: as §1
# [17] = biological target: T11, ELF3 (Homo sapiens, UniProt P78545 1-371); details: protein: recombinant; tags: N-terminal GST; dsDNA, one strand shown
# T11 sequence: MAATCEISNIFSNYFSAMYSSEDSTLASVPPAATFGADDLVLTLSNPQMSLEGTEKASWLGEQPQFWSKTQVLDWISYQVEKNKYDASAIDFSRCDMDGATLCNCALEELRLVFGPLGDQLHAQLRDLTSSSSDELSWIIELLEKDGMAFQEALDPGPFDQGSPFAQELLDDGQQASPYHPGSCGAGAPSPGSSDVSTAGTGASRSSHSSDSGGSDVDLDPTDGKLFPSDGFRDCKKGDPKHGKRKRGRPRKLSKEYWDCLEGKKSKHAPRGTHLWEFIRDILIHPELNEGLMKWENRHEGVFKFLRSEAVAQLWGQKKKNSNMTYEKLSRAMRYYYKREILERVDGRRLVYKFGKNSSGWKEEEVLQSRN
# Summary of the method: as §1
# [18] = biological target: CRX (Homo sapiens, UniProt O43186 1-299); details: protein: recombinant; tags: N-terminal GST; dsDNA, one strand shown
# Summary of the method: as §1
# [19] = biological target: ETV1 (Homo sapiens, UniProt P50549 1-477); details: protein: recombinant; tags: N-terminal GST; dsDNA, one strand shown
# Summary of the method: as §1
# Sequence of ETV1 (P50549 whole entry): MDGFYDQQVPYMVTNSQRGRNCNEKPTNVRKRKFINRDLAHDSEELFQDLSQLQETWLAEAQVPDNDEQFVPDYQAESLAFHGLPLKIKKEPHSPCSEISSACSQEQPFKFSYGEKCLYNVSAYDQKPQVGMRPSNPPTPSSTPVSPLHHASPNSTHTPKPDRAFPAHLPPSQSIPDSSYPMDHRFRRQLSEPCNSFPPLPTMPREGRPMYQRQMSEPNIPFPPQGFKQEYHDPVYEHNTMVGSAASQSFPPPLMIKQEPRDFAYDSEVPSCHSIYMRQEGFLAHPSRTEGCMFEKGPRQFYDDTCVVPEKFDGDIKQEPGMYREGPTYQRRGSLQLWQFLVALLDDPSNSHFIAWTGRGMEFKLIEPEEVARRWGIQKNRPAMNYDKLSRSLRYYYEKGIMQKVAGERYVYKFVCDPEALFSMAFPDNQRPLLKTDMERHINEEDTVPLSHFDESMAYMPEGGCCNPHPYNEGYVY
# Sequence of HSF1 (Q00613 whole entry): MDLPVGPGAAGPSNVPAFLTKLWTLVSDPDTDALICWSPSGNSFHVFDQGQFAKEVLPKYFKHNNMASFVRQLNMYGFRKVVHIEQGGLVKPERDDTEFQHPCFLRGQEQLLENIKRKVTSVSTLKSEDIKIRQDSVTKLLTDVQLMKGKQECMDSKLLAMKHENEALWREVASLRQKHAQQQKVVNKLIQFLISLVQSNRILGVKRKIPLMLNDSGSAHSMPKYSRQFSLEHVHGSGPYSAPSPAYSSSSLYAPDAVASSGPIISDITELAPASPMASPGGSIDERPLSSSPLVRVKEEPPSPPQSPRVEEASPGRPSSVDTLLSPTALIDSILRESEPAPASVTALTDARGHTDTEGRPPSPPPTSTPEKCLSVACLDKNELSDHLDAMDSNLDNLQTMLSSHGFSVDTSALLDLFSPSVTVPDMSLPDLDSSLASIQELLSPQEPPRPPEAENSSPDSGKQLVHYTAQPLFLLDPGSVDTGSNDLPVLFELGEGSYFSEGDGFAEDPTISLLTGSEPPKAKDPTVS
# Sequence of CRX (O43186 whole entry): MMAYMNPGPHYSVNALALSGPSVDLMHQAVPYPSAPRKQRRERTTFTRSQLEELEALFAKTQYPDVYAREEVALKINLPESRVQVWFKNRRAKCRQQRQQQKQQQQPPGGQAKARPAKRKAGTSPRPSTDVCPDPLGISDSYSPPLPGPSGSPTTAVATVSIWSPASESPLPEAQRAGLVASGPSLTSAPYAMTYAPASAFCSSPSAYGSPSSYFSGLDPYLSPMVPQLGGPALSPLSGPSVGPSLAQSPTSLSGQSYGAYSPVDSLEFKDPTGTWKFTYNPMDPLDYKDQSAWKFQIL
# Sequence of ELF4 (Q99607 whole entry): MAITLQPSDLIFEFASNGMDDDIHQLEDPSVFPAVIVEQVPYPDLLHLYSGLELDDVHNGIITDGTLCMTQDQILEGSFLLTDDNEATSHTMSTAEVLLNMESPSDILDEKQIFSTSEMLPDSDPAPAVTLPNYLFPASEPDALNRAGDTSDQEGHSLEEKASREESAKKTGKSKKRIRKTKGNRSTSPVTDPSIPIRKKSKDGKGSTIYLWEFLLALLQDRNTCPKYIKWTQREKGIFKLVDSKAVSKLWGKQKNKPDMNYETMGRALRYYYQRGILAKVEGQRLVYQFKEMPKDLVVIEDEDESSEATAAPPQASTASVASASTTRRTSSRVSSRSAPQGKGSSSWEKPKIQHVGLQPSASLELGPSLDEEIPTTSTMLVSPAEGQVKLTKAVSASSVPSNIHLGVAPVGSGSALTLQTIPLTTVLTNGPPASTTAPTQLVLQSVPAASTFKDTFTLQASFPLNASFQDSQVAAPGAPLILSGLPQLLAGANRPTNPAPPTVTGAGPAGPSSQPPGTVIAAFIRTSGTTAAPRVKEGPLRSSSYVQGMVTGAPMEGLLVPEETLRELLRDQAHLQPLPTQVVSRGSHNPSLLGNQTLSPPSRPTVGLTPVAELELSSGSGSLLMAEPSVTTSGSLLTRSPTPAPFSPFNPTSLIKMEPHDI
# Sequence of SPIB (Q01892 whole entry): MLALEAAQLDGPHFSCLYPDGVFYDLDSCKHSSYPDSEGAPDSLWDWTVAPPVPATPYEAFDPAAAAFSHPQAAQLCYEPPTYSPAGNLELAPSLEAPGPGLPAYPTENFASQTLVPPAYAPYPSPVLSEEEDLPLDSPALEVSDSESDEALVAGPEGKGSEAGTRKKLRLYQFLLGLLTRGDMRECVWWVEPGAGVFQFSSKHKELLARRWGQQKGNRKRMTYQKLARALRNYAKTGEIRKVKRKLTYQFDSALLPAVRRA
# Sequence of ELF1 (P32519 whole entry): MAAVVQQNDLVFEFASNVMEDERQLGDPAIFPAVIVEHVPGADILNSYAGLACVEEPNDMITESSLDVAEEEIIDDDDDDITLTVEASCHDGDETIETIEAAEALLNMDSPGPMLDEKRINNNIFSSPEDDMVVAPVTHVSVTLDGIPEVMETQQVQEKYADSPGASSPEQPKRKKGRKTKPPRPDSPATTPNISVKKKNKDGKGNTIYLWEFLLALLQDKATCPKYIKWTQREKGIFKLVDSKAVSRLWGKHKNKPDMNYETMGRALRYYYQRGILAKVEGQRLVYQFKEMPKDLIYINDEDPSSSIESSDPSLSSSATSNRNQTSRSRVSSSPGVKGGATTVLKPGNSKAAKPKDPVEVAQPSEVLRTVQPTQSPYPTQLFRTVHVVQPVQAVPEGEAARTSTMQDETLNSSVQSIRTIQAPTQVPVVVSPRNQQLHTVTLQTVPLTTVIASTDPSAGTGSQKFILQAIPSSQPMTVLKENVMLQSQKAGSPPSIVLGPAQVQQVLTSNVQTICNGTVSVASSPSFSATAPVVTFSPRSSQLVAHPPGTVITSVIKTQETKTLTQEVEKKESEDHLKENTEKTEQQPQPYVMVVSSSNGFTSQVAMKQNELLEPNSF
# Sequence of ETV5 (P41161 whole entry): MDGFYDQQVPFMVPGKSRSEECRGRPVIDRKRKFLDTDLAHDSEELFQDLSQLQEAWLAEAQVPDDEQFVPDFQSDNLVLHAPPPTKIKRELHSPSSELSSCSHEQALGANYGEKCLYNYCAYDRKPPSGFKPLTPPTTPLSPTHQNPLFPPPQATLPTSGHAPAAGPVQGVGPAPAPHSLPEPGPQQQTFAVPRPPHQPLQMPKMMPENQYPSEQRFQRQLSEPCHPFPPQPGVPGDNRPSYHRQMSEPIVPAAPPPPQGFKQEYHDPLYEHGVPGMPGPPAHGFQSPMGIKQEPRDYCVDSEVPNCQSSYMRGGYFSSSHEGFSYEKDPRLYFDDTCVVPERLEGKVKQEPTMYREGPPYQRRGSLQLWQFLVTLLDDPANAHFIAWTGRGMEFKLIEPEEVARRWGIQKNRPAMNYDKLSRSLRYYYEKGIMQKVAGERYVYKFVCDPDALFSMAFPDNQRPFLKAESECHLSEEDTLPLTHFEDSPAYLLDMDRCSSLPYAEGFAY
sequence,measurement,setting,value
GTAATT,binding signal,[1],"1.23 fold enrichment (6-mer frequency, TF over GST control)"
same,binding signal,[2],"1.1 fold enrichment (6-mer frequency, TF over GST control)"
same,binding signal,[3],"1.19 fold enrichment (6-mer frequency, TF over GST control)"
same,binding signal,[4],"1.19 fold enrichment (6-mer frequency, TF over GST control)"
same,binding signal,[5],"1.22 fold enrichment (6-mer frequency, TF over GST control)"
same,binding signal,[6],"1.21 fold enrichment (6-mer frequency, TF over GST control)"
same,binding signal,[7],"1.25 fold enrichment (6-mer frequency, TF over GST control)"
same,binding signal,[8],"1.23 fold enrichment (6-mer frequency, TF over GST control)"
same,binding signal,[9],"1.29 fold enrichment (6-mer frequency, TF over GST control)"
same,binding signal,[10],"1.16 fold enrichment (6-mer frequency, TF over GST control)"
same,binding signal,[11],"1.23 fold enrichment (6-mer frequency, TF over GST control)"
same,binding signal,[12],"1.36 fold enrichment (6-mer frequency, TF over GST control)"
same,binding signal,[13],"1.21 fold enrichment (6-mer frequency, TF over GST control)"
same,binding signal,[14],"1.22 fold enrichment (6-mer frequency, TF over GST control)"
same,binding signal,[15],"1.11 fold enrichment (6-mer frequency, TF over GST control)"
same,binding signal,[16],"1.31 fold enrichment (6-mer frequency, TF over GST control)"
same,binding signal,[17],"1.19 fold enrichment (6-mer frequency, TF over GST control)"
same,binding signal,[18],"1.59 fold enrichment (6-mer frequency, TF over GST control)"
same,binding signal,[19],"1.3 fold enrichment (6-mer frequency, TF over GST control)"
